# Measured values: PubChem BioAssay (NCI)
# Compounds without any hit were thinned out: in the full panel of roughly 83,000, 20% have a hit.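 Note: values are percent growth. 100 is the growth of untreated cells, values between 100 and 0 indicate rising inhibition; between -100 and 0 indicates cell death.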 Unmarked numbers belong to inactive results. Active and inactive are the calls of the source. The calls were made as follows: active = growth percent below 10; inactive = the rest.
# Assays:
# Assay in all cases: NCI-60 one-dose screen, 48 h (100 = growth as untreated, 0 = no growth, -100 = all killed)
# Conditions in all cases: 10 µM
# [1] = tested on: HT29 colon
# [2] = tested on: SNB-75 CNS
# [3] = tested on: SNB-19 CNS
# [4] = tested on: U251 CNS
# [5] = tested on: PC-3 prostate
# [6] = tested on: SK-MEL-5 melanoma
# [7] = tested on: UACC-62 melanoma
# [8] = tested on: LOX IMVI melanoma
# [9] = tested on: SK-MEL-28 melanoma
# [10] = tested on: SK-MEL-2 melanoma
SMILES,growth [1],growth [2],growth [3],growth [4],growth [5],growth [6],growth [7],growth [8],growth [9],growth [10]
O=C1/C(=C/c2ccc([N+](=O)[O-])s2)Oc2ccccc21,-15% (active),-7.58% (active),-0.508% (active),-76.5% (active),-23.2% (active),-64.8% (active),-80.4% (active),-70.4% (active),-35.9% (active),-48.9% (active)
O=C1/C(=C/c2ccc(Cl)cc2)SC(=Nc2ccc(Cl)cc2)N1Cc1nc2ccccc2[nH]1,97%,27.1%,75%,76.2%,41.6%,81.3%,64.6%,78%,92.6%,88.4%
CN(CCc1ccccn1)c1ccccc1,102%,92%,102%,96.4%,101%,103%,98%,102%,101%,101%
O=C(CCCCC(=O)Nc1ccc2c(c1)/C(=C/c1ccc[nH]1)C(=O)N2)NO,68.7%,47.7%,83%,69.3%,80.1%,65%,68.5%,94.4%,60.4%,59.4%
CC/C(=N\N=C(/CC)c1ccc(Br)cc1)c1ccc(Br)cc1,74.1%,89.9%,108%,105%,94.2%,104%,87.9%,98.7%,104%,97.3%
c1ccc(CP(Cc2ccccc2)c2ccccc2)cc1,88.2%,101%,105%,93.6%,86.2%,99%,99.3%,86.8%,110%,97%
N#CCCN1C/C(=C/c2ccc(Cl)cc2)C(=O)/C(=C/c2ccc(Cl)cc2)C1,-36.1% (active),11.6%,-28% (active),-95.3% (active),-39.6% (active),-60.6% (active),-66.1% (active),-80.4% (active),-61.4% (active),19%
CC[C@H]1CCC/C=C/[C@@H]2C[C@H](O)C[C@H]2[C@H](O)/C=C/C(=O)O1,-56.8% (active),27.5%,29.7%,15.7%,13.6%,-99.6% (active),-0.469% (active),-93.5% (active),-0.327% (active),-48.1% (active)
CN(C)CCNC(=O)c1cccn2c(=O)c3cc4ccccc4cc3nc12,-60.7% (active),-72.7% (active),17.6%,-11.1% (active),-16.6% (active),-20.3% (active),-56% (active),1.07% (active),-25.8% (active),-65.9% (active)
COC(=O)C1(C)Cc2cc(OC(C)=O)c(OC(C)=O)cc2N1 (stereo not given),79.8%,82%,105%,81.5%,64.7%,76.3%,56.6%,66%,100%,85.2%
ClC(Cl)(Cl)c1nc2nccnc2[nH]1,102%,83.4%,102%,104%,102%,113%,107%,102%,110%,109%
Cc1cccc(Cl)c1NC(=O)c1ccc2nc(NC(=O)NC3CCN(C)CC3)sc2c1,29.6%,6.73% (active),102%,80.5%,69.7%,71.6%,106%,79.7%,108%,126%
O=C1C(=O)c2ccccc2C(O)=C1CCCc1ccc(C2CCCCCC2)cc1,28.5%,49.3%,52.8%,46.1%,20.9%,25.2%,46.6%,16.5%,49.7%,88.1%
COc1ccc(-c2cc(/C=C3\C(=O)Nc4ccc(Cl)cc43)[nH]n2)cc1OC,93.5%,64.2%,90.9%,95.2%,88.4%,73%,95.9%,90.5%,99.3%,99.5%
COc1cc(-c2nc(-c3nnc(-c4ccc(F)c(Cl)c4)o3)c3ccccn23)cc(OC)c1OC,15.2%,3.25% (active),4.53% (active),31.8%,56.1%,39.7%,33.9%,58.2%,41.4%,25.8%
COc1cc(Cl)cc(-c2nn(-c3cccc(NC(=O)Nc4ccc(Cl)c(C(F)(F)F)c4)c3)cc2-c2ccncc2)c1,5.57% (active),14.5%,28.1%,-48.3% (active),-13% (active),-71.2% (active),6.62% (active),4.81% (active),23.6%,-34% (active)
COc1cc(C(=O)N2CCN(c3ccccc3OC)CC2)c(N)cc1OCCCN1CCN(c2ccccc2OC)CC1,98.2%,104%,104%,96.6%,69%,44.4%,79.4%,78.8%,119%,83.2%
COc1ccc(-c2ccc(-c3ccc(C(=N)N)cn3)o2)cc1,14.1%,61.1%,91.5%,76.3%,68.3%,72.3%,89.7%,61.8%,86.5%,99.5%
COc1ccc(Cn2c(C(N)=O)cc3c2-c2nc(N)ncc2CCC3)cc1,93.2%,97.2%,102%,99.3%,99.3%,98.7%,95.4%,107%,99.2%,105%
COc1ccc2c(c1)O/C(=C\c1ncc([N+](=O)[O-])n1C)C2=O,-13.6% (active),3.5% (active),2.04% (active),-12.6% (active),7.52% (active),-94.2% (active),-85.1% (active),-29.2% (active),-31.9% (active),-54.5% (active)
Cc1ccc(NC(=O)Nc2cccnc2)cc1NC(=O)Nc1cccnc1,89.6%,95.9%,94%,79%,43.4%,64.3%,75.7%,96.6%,98.8%,83%
COc1ccccc1/C=C/C(=O)c1ccccc1,54.2%,87.8%,99.4%,58.4%,54.5%,82.1%,67.3%,59.8%,97.5%,84%
CCN(CC)CCOc1nc2ccc(OC)cc2c2c1-c1ccc(OC)cc1C2=O,-61.4% (active),-1.45% (active),33.5%,-87.9% (active),-0.151% (active),-36.1% (active),36%,-74.6% (active),-12.6% (active),20.8%
COc1ccc2c(c1)C(=O)c1c-2c(OCCN2CCCCC2)nc2ccc(OC)cc12,1.76% (active),20.8%,32.3%,12%,43.3%,22.1%,20.6%,-52.9% (active),72.3%,7.82% (active)
O=C(Nc1nc(-c2ccccc2Cl)cs1)c1cc(-c2ccc(Cl)cc2)nc2ccc(Cl)cc12,6.1% (active),20.6%,39%,12.5%,20.8%,-25.4% (active),37.5%,15%,53.5%,10.7%
COc1ccc(-c2nc3sc(-c4ccccc4)c(-c4ccccc4)n3c2/C=C/C(=O)c2ccccn2)cc1,34.7%,29.1%,97.1%,85.4%,3.71% (active),70.9%,104%,90.5%,104%,67.3%
COc1cc(NC(=O)c2sc3nc4c(cc3c2N)C(O)CCC4)cc(OC)c1 (stereo not given),67%,82.1%,93.6%,78.6%,99.5%,88.4%,73%,93.3%,85.1%,61.6%
N=C(N)c1ccc(-c2ccc(-c3ccccc3)o2)nc1,19.3%,38.5%,82.7%,83.6%,71.7%,86.1%,103%,83.4%,96.2%,109%
